# This is a sample that favours compounds with a hit; in the whole collection about 7.9% have one here.
# HT1080NT lethal: kills 2HG-producing HT-1080-NT fibrosarcoma cells | HT-1080-NT fibrosarcoma viability, CellTiter-Glo ATP luminescence, 48 h | AID 686970 | hit rate 1.6% among 360,000 | Potency, µM (top dose mostly 46.1 µM), inactives show at the highest dose activity, negative = less viability, hits mostly cytotoxic;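 note: NT is the 2HG producing partner of a matched IDH1 knockdown line; 0% = DMSO-treated cells and -100% = media-only wells without cells; nearly all actives have a fitted effect of over 55% in size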
#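 HT-1080-NT fibrosarcoma cells (2HG-overproducing), 750 cells/well in RPMI with 5% FBS, dosed after 2 h and incubated 48 h at 37C. CellTiter-Glo luminescence normalized to DMSO and no-cell wells; concentration-response curves fitted and classed.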
# MCF10A rerep: inducers of DNA re-replication in MCF 10A breast cells | MCF 10A DNA re-replication, Hoechst nuclear intensity, 48 h | Potency, µM (highest dose often 46.1 µM), without a hit: top-dose activity, positive = re-replication, actives largely listed as activators | hit rate 2.9% among 350,000 | AID 624296; note: % of control where 0% means no effect; nearly all actives have a fitted effect of over 50% in size
# KB-V1 MDR tox: kills drug-selected multidrug resistant KB-V1 cells; KB-V1 MDR cells viability, CellTiter-Glo, 72 h; Potency, µM (titrated, usually from 46.1 µM), most hits filed as cytotoxic; hit rate 3.4% among 400,000; AID 1347076; note: % is set by controls: 0 for no effect and ±100 for the full control effect; nearly all actives have a fitted effect of over 60% in size
#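 Drug-selected KB-V1 cells, grown in DMEM lacking phenol red with 10% FBS, receive compound titrations; after three days at 37 degrees C, surviving cell ATP is quantified by CellTiter-Glo luminescence and responses normalized and curve-fitted.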
# SW480 rereplic: inducers of DNA re-replication in SW480 colon cancer cells | SW480 DNA re-replication, Hoechst DNA content imaging, 48 h | Potency, µM (series often up to 46.1 µM), without a hit: at the top dose re-replication activation, usual class: activators | hit rate 1.8% among 340,000; note: % of control where 0% means no effect; nearly all actives have a fitted effect of over 55% in size
#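 First, 250 cells per well were seeded. Next, compound or vehicle (23 nL) was pinned in, plates sat 48 hr at 37 C. Finally Hoechst was added for 40 min before fluorescence scanning.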
# KB-3-1 cytotox: KB-3-1 parental cell cytotoxicity; KB-3-1 viability, CellTiter-Glo ATP luminescence, 72 h; Potency, µM (titrated, usually from 46.1 µM), hits mostly cytotoxic; hit rate 1.4% among 400,000; note: % is set by controls: 0 for no effect and ±100 for the full control effect; nearly all actives have a fitted effect of over 60% in size
#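 Here the drug-naive KB-3-1 line serves as comparator for MDR sub-line selectivity; cells received compound titrations, 72 h at 37 °C, then CellTiter-Glo readout.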
# HT1080 IDH1KD tx: toxicity to HT-1080 IDH1 knockdown cells (counter line) | HT-1080 IDH1 knockdown viability, ATP luminescence, 48 h | Potency, µM (highest dose often 46.1 µM), for inactives: at the highest dose activity, negative = toxicity, usual class: cytotoxic | hit rate 2% among 360,000;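 note: 0% = DMSO wells and -100% = cell-free medium wells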
#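 Using the IDH1-knockdown HT-1080 line run in the same batch and compound series as the NT line, viability after 48 h at 37 °C was determined by CellTiter-Glo luminescence and expressed as % activity.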
# * = called active by the depositor; i = inactive; ? = inconclusive; nt = not tested or not shown; [ ] = dose if it differs, or a comment. Calls come from the whole dose curve; as a rule, active = well fitted curve in the direction sought with a large enough effect; inconclusive = small, poorly fitted or top-dose-only effect, or another doubt; inactive = no such curve, though single readings can be large; an effect the other way counts as inactive or inconclusive. Potency is the fitted concentration of half-maximal effect.
SMILES,HT1080NT lethal,MCF10A rerep,KB-V1 MDR tox,SW480 rereplic,KB-3-1 cytotox,HT1080 IDH1KD tx
Nc1ccc(Cn2ccc3c4c(N)nc(N)nc4ccc32)cc1,0.52µM*,27%,?,?,?,0.033µM*
CCn1c(C(=O)NCCCN2CCc3ccccc3C2)cc2sccc21,20µM*,6%,9.2µM*,?,i,?
NS(=O)(=O)c1ccc(CCNC(=O)COC(=O)/C=C/c2cc(Br)ccc2F)cc1,-6%,21%,i,?,i,-20%
O=C(N/C(=C/c1ccccc1Cl)C(=O)N1CCOCC1)c1ccccc1,3%,15%,i,-3%,i,0%
O=C1N(c2ccccc2)C[C@@H]2C[C@@H](c3cccs3)N3CCC[C@@]123,5%,5.8µM*,i,21%,i,-3%
C/C(=N\NC(=O)c1nnn(-c2nonc2N)c1CN(C)c1ccccc1)c1ccccc1O,?,?,i,3.3µM*,6.5µM*,?
CN(CC(=O)O)c1ccc(/C=C2\C=Cc3ccccc32)cc1,nt,nt,i,nt,i,nt
COc1ccc(Cn2c(C(=O)O)c(CNCc3cccs3)c3ccc(C)cc32)cc1,nt,nt,i,nt,?,nt
Cn1c(SCC(=O)NC2CC2)nnc1-c1ccccc1Cl,3%,-14%,i,6%,i,4%
Cc1ccc(C(=O)Nc2nc(C(N)Cc3ccc(C(F)(F)F)cc3)cs2)cc1 (stereo not given),?,nt,i,nt,i,16µM*
CC[n+]1c(/C=C/c2ccc(OC)c(OC)c2)ccc2ccccc21,11%,18%,i,-2%,i,5%
CCOC(=O)c1sc(NC(C)=O)nc1-c1ccccc1,-6%,-3%,i,-1%,i,7%[9.24 µM]
CSc1nnc2n(-c3cccc(C)c3)c(=O)c3c4c(sc3n12)CCCC4,nt,nt,?,nt,i,nt
CCc1ccccc1NC(=O)C(CC)Sc1nc2cc3c(cc2c(=O)n1Cc1ccco1)OCO3 (stereo not given),-3%,6.5µM*,3.7µM*,15µM*,?,-2%
COc1cc(OC)c2c(-c3ccccc3)cc(=O)oc2c1C(CCN1CCOCC1)c1ccc2c(c1)OCO2 (stereo not given),23µM*,?,i,-12%[9.22 µM],i,?
Cc1cccc(C)c1NC(=O)CSc1nnc(Cn2nnc(-c3ccccc3)n2)n1-c1ccccc1,-2%,9%,8.2µM*,0%,i,2%
CCOC(=O)C1=C(CC)Nc2ccccc2N/C1=N\S(=O)(=O)c1ccc2ccccc2c1,18µM*,?,i,22%,i,15µM*
O=C(NCc1ccc2c(c1)OCO2)c1cc([N+](=O)[O-])ccc1N1CCCCC1,7.3µM*,2.6µM*,?,5.8µM*,2.1µM*,8.2µM*
Cc1ccc(Sc2ncccc2COC(=O)Nc2ccccc2)cc1,?,18µM*,i,5%,?,-29%
O=C(CCCSc1ccc(Cl)cc1)Nc1cc(S(=O)(=O)N2CCOCC2)ccc1O,-9%,28%,i,-5%,i,-6%
COc1ccc(C2CCCN2C(=S)Nc2cccc(Cl)c2)cc1OC (stereo not given),0%,4%,i,-1%,?,-3%
O=C(NCc1cccc(Cl)c1)c1cc(COc2ccc3ncccc3c2)on1,-20%,17%,3.3µM*,-2%,12µM*,-21%
CC(CCc1ccccc1)NC(=O)C1CCN(S(=O)(=O)N2CCOCC2)CC1 (stereo not given),11%,?,21µM*,-3%,i,25%
Cc1ccc(N2CCN(Cc3nnc(-c4ccccc4F)o3)CC2)c(C)c1,nt,nt,i,nt,i,nt
CCc1ccc(NC(=O)CSc2nc(=O)n(Cc3cccnc3)c3c2CCC3)cc1,nt,nt,i,nt,i,nt
SMILES,HT1080NT lethal,MCF10A rerep,KB-V1 MDR tox,SW480 rereplic,KB-3-1 cytotox,HT1080 IDH1KD tx
COc1ccc(S(=O)(=O)N(CCc2ccccc2)CC(=O)N/N=C/c2ccc3c(c2)OCO3)cc1,-3%,1%,4.6µM*,?,?,3%
CCN(CC)S(=O)(=O)c1ccc(NC(=O)Cn2ncc3c([nH]c4ccccc43)c2=O)cc1,nt,nt,?,nt,i,nt
COc1cccc(CN2C(=O)[C@H]3Cc4c([nH]c5ccccc45)C(C)(C)N3C2=O)c1,nt,?,16µM*,0%,i,nt
COc1ccc(/C=N/NC(=O)c2ccn[nH]2)cc1COc1ccc(Cl)cc1Cl,?,12µM*,i,?,i,3%[9.24 µM]
COc1ccc(CN2C(=O)[C@@H]3Cc4c([nH]c5ccccc45)C(C)(C)N3C2=O)cc1,nt,14%,?,-6%,18µM*,nt
COc1ccc(C)cc1NC(=O)Cn1c(=O)n(Cc2nc(C)no2)c(=O)c2ccccc21,nt,nt,i,nt,i,nt
COc1ccc(-c2noc(-c3ccc(N4CCCCC4C)c([N+](=O)[O-])c3)n2)cc1OC (stereo not given),nt,nt,i,nt,i,nt
Cc1ccc2ccc[n+](Cc3ccccc3)c2c1,0%,4%,i,11%,5.2µM*,-8%
Cc1cccc(OCCNc2cc(N3CCN(C)CC3)ccc2[N+](=O)[O-])c1,2%,25%,16µM*,?,?,16%
COc1ccc(-c2cc3nc(C4CCN(C(=O)OC(C)(C)C)CC4)c(C(=O)Nc4cc(C)cc(C)c4)cn3n2)cc1,nt,nt,i,nt,i,nt
COc1ccc(CNC(=O)c2sc(=O)n(Cc3cc(Cl)ccc3OC)c2C)cc1,-4%,nt,?,nt,i,-1%
CCOc1ccc(-c2[nH]ncc2-c2ccccc2)c(O)c1,-1%,-2%,i,-1%,i,-6%
COc1cc(NC(=O)c2ccc([N+](=O)[O-])o2)ccc1NC(=O)c1cccs1,-15%,?,i,6.5µM*,?,-19%
NC1=NC(c2ccc(F)cc2)n2c(nc3ccccc32)N1 (stereo not given),9%,26µM*,i,?,i,-4%
Cc1cc(C)cc(NC(=O)C(=O)NCC(c2cccnc2)N2CCc3ccccc32)c1 (stereo not given),nt,nt,i,nt,i,nt
CC1=NN(C(N)=S)C(=O)C1N=Nc1ccccc1Cl (stereo not given),-1%,?,i,8.2µM*,i,4%
COc1cc(-c2nc3ccc(C)cn3c2NCc2ccccc2)ccc1SC1CCCCC1,?,18µM*,?,?,i,?
